Laboratory results from PubChem BioAssay AID2069 (Sanford-Burnham Center for Chemical Genomics, 2009).
The whole screen tested about 1,200 compounds, of which about 210 (18%) were called active. Not all results are given here. Values without a mark were called inactive. Rule as the data show it: active = inhibition above about 30%; inactive = the rest.

Experiment: fluorescence readout artefact check – biochemical, HTRF, uHTS, artefact control for SUMOylation inhibitor project, confirmation (AID 2069)
Conditions: HTRF interference counterscreen, at 35 µM, stronger effect = higher value
Compound `C=CCn1c(N)c(C(=O)Nc2cccc(C)c2)c2nc3ccccc3nc21` has an inhibition of 6.4%.
In the case of `Cc1cc2oc(C(=O)Nc3ccc(S(=O)(=O)Nc4nccs4)cc3)cc(=O)c2cc1Cl`, the inhibition is reported as -9.2%.
Compound `Cc1ccc(C)c(OCC(=O)Nc2nonc2NC(=O)COc2cc(C)ccc2C)c1` has an inhibition of -13.6%.
`N#CC1=C(N)Oc2n[nH]c(-c3cccs3)c2C1c1ccoc1` (configuration not stated) showed an inhibition of -10.8%.
With `Cc1ccc(S(=O)(=O)C(C#N)c2nc3ccccc3nc2N2CC(C)OC(C)C2)cc1C` (configuration not stated) the inhibition was 4.8%.
For `COc1cccc(Cn2cccc(NC(=O)Nc3ccccc3C)c2=O)c1`, the inhibition was 0%.
For `COc1ccc2oc(=O)c(C(=O)NCC3CCCO3)cc2c1` (configuration not stated), the inhibition was 40.9% (active).
With `COc1ccc(C(=O)Nc2ccc(-c3nnn(CC(=O)NCc4ccco4)n3)cc2)cc1` the inhibition was 26.7%.
For `CC(C)(C)C1CCC2(CC1)Nc1cccc3cccc(c13)N2`, the inhibition was -2.5%.
In the case of `c1cc(Nc2ncnc3sc4c(c23)CCC4)ccn1`, the inhibition is reported as 42.9% (active).
For `CC(=O)Oc1ccc2c(C)c(CC(C)O)c(=O)oc2c1` (configuration not stated), the inhibition was 42.2% (active).
For `O=C(O)/C=C\c1cn(-c2ccccc2)nc1-c1cc2ccccc2o1`, the inhibition was 48.1% (active).
Compound `S=c1[nH]nc(-c2ccncc2)n1/N=C/c1ccccc1Cl` has an inhibition of -1.75%.
Compound `NC(=S)n1[nH]c(-c2ccc([N+](=O)[O-])cc2)c(N=Nc2cccc(Cl)c2)c1=O` has an inhibition of 10.7%.
`C/C(=N\OCc1nc2ccccc2c(=O)n1/N=C/c1cc([N+](=O)[O-])ccc1O)c1ccccc1` showed an inhibition of -16.2%.
`Oc1ccc(C2Nc3cccc4cccc(c34)N2)c(O)c1` gave an inhibition of -3.25%.
For `CCc1cc2c(=O)c(Oc3ccccc3F)c(C)oc2c(CN(C)C)c1O`, the inhibition was 62.9% (active).
Work on `O=C(CSc1nnc(-c2ccco2)c(-c2ccco2)n1)c1ccccc1` yielded an inhibition of 9%.
Compound `N#Cc1c(N2CCN(c3ccc(F)cc3)CC2)nc(N)c2c(N)nc3c(c12)CC(=O)N3C1CC1` has an inhibition of 16.5%.
Compound `CCOC(=O)c1c(C)oc2c1C(=O)c1ccccc1C2=O` has an inhibition of 1.65%.
`COc1cccc2c1C(=O)c1ccc3ccccc3c1C2=O` showed an inhibition of 5.5%.
`Cc1ccc(NC(=O)CSc2nnc(-c3ccco3)c(-c3ccco3)n2)cc1` showed an inhibition of 0.35%.
For `O=C(c1cccn2c(=O)c3cc(Cl)ccc3nc12)N1CCOCC1`, the inhibition was 44.6% (active).
In the case of `CN(C)c1cc(N/N=C/c2ccc(Cl)cc2)nc(N(C)C)n1`, the inhibition is reported as 7%.
With `COc1ccc(OC)c2c1C(=O)c1ccccc1C2=O` the inhibition was 42.9% (active).
Compound `Cc1ccc(Sc2cc(NCCCO)c([N+](=O)[O-])c3nonc23)cc1` has an inhibition of 0.15%.
With `C=CCn1c(SCC(=O)N2N=C(c3ccco3)CC2c2ccco2)nnc1-c1ccncc1` (configuration not stated) the inhibition was -5.2%.
In the case of `CC1=NN(c2ccc(Cl)cc2)C(=O)C1C(c1cccc(O)c1)c1c(C)[nH]n(-c2ccc(Cl)cc2)c1=O` (configuration not stated), the inhibition is reported as -23.6%.
With `Cc1occc1C(=O)N1CCN(c2ccccc2)CC1` the inhibition was 0.55%.
Work on `COc1ccccc1-n1cnc2c(c1=O)c1nc3ccccc3nc1n2-c1ccc(C)c(C)c1` yielded an inhibition of 2%.
For `Cc1[nH][nH]c(=O)c1C(c1ccc(-c2ccc(C(=O)O)cc2)o1)c1c(C)[nH][nH]c1=O`, the inhibition was 0.5%.
With `CCN(CC)C(=O)COc1ccc2oc(-c3ccco3)cc(=O)c2c1` the inhibition was 43.6% (active).
`NC(=O)c1ccc(N=C2C(=O)Nc3ccc([N+](=O)[O-])cc32)cc1` showed an inhibition of -4.65%.
Compound `O=C(Nc1ccccc1)c1ccccc1CCc1ccccc1` has an inhibition of 2.45%.
`O=[N+]([O-])c1ccc(C2Nc3cccc4cccc(c34)N2)cc1` gave an inhibition of -5.1%.
In the case of `COCCN(CCOC)S(=O)(=O)c1ccc(C(=O)Nc2nc3c(s2)CCc2ccccc2-3)cc1`, the inhibition is reported as 36.7% (active).
With `O=C(NC(=S)Nc1cccc2c(O)cccc12)c1ccccc1[N+](=O)[O-]` the inhibition was -1.65%.
`COc1ccccc1C1Nc2cccc3cccc(c23)N1` showed an inhibition of -18.4%.
`CCN(CC)C(=O)C1CCCN(C(=O)Nc2ccc3nsnc3c2)C1` (configuration not stated) gave an inhibition of 17.5%.
With `Cc1ccc(C)c(-c2nc3ccc(N)cc3[nH]2)c1` the inhibition was 57% (active).
With `COC(=O)c1cc2c(C)[nH]c(C)c2cc(C(=O)OC)c1=O` the inhibition was 3.75%.
With `COCCNC(=O)Nc1ccc2nc(-c3ccco3)c(-c3ccco3)nc2c1` the inhibition was 52.4% (active).
For `CN(C)c1cccc2cccc(N(C)C)c12`, the inhibition was 13.3%.
`O=C(CCCN1C(=O)/C(=C/c2ccco2)SC1=S)Nc1ccccc1C(=O)O` showed an inhibition of 1.8%.
In the case of `O=C(O)c1ccc(/C=N/NC(=O)c2ccc(CN3c4cccc5cccc(c45)S3(=O)=O)cc2)cc1`, the inhibition is reported as 18.2%.
With `COc1cc(C2c3c(oc4ccccc4c3=O)C(=O)N2c2nccs2)ccc1O` (configuration not stated) the inhibition was 7.95%.
Work on `COc1ccc(CC2=C(O)c3ccccc3C(=O)C2=O)cc1` yielded an inhibition of -7.05%.
Work on `COc1ccc(-c2cc(=O)[nH][nH]2)cc1` yielded an inhibition of 2.7%.
With `N#Cc1ccsc1NC(=O)CN1CCN(c2ccc(O)cc2)CC1` the inhibition was 14.3%.
In the case of `COCCCNC(=O)c1c(N)n(-c2ccccc2)c2nc3ccccc3nc12`, the inhibition is reported as 33.6% (active).
With `CCOC(=O)Cn1c2ccc(OC)cc2c2nc3ccccc3nc21` the inhibition was 53.6% (active).
`CC(=O)C1C(=O)C=C(c2ccco2)CC1c1ccccc1` (configuration not stated) gave an inhibition of 0.4%.
Work on `COc1ccc(-n2c(N)c(C(=O)NCc3ccco3)c3nc4ccccc4nc32)cc1OC` yielded an inhibition of 11.5%.
Compound `COc1ccc2cc3c(N)nn(C(=O)Cc4ccc(Cl)cc4)c3nc2c1` has an inhibition of 23.9%.
`Cc1ccc(C(=O)Nc2sc3c(c2C(=O)NCc2ccco2)CCCC3)cc1` showed an inhibition of 29.9%.
Work on `Cc1ccccc1NC(=O)c1ccc(N/N=C/c2ccccc2O)c([N+](=O)[O-])c1` yielded an inhibition of 24.7%.
For `CCOc1ccccc1CNc1ccc(O)cc1`, the inhibition was -10.2%.
`C#CCOc1ccc(/C=C2/C(=O)N(c3cccc(C(=O)O)c3)N=C2C)cc1OC` gave an inhibition of -5.85%.
For `CC(C)CC(=O)Nc1ccc(C(=O)Cn2nc(C(=O)O)c3ccccc3c2=O)cc1`, the inhibition was -7.35%.
`Nc1ncnc2c1ncn2C1OC(COP(=O)(O)O)C(O)C1O` (configuration not stated) gave an inhibition of -7%.
With `COc1ccc(OC)c(-n2c(-c3cc(-c4ccco4)[nH]n3)n[nH]c2=S)c1` the inhibition was 7.95%.
Compound `Oc1cccc2c(NC(=S)Nc3ccc(SC(F)F)cc3)cccc12` has an inhibition of -6.1%.
For `Cc1cc(C)cc(NC(=S)Nc2cccc3cnccc23)c1`, the inhibition was -5.7%.
`O=C(N/N=C/c1ccc(O)c2ncccc12)c1cccc(Br)c1` gave an inhibition of -4.25%.
Work on `O=C(CNc1ccc2ccccc2c1)N/N=C/c1cc2ccccc2nc1Cl` yielded an inhibition of 2.4%.
With `CN1CCCc2cc3c(C(F)(F)F)cc(=O)oc3nc21` the inhibition was 57.5% (active).
Work on `O=C(O)CCCN1C(=O)/C(=C/C=C/c2ccco2)SC1=S` yielded an inhibition of 11.7%.
`N#Cc1c(-c2ccco2)cc(-c2cccnc2)nc1N` gave an inhibition of 25.1%.
`O=C(O)CSc1cc(C(=O)c2ccccc2O)cn2c(=O)c3c(-c4ccccc4)csc3nc12` gave an inhibition of 7.6%.
`CCN(CC)S(=O)(=O)c1ccc(O)c(NC(=O)c2cc(-c3cc(OC)c(OC)c(OC)c3)nc3ccccc23)c1` showed an inhibition of 16.9%.
For `O=C(Nc1ccc2oc(=O)ccc2c1)c1ccc(-c2cccc(Cl)c2)o1`, the inhibition was 12.1%.
In the case of `CC(C)Cn1c(N)c(C(=O)NCc2cccs2)c2nc3ccccc3nc21`, the inhibition is reported as 25.2%.
With `Cc1nn(CC(=O)Nc2ccc(C(=O)N(C)C)cc2)c(=O)c2ccccc12` the inhibition was -0.95%.
Work on `Cc1cc(/C=C2\C(=N)N3N=C(c4ccco4)SC3=NC2=O)c(C)n1Cc1ccccc1` yielded an inhibition of 7.7%.
`COC(=O)c1c(NC(=O)COC(=O)c2ccc(NC(=O)CC#N)cc2)sc2c1CCCCC2` gave an inhibition of 4.25%.
For `COCCCn1c(C(=O)N2CCOCC2)cc2c(=O)n3ccccc3nc21`, the inhibition was 52.1% (active).
With `O=c1cc(-c2ccc(F)cc2)[nH][nH]1` the inhibition was -7.15%.
In the case of `COc1ccc(CCn2c(N)c(C(=O)NCc3ccco3)c3nc4ccccc4nc32)cc1OC`, the inhibition is reported as 1.65%.
`Oc1ccc2ccccc2c1C=NCc1cn2ccsc2n1` gave an inhibition of 0.1%.
For `CC(=O)c1cccc(NC(=S)Nc2cccc3ccccc23)c1`, the inhibition was 0.85%.
Work on `O=C(NCc1ccccc1)c1ccc2nc(-c3ccco3)c(-c3ccco3)nc2c1` yielded an inhibition of 15.6%.
With `CN(C)CCCn1c(N)c(C#N)c2nc3ccccc3nc21` the inhibition was 39.2% (active).
For `Cn1nccc1NC(=O)Nc1cccc(Br)c1`, the inhibition was 46.4% (active).
For `N=C1S/C(=C\c2ccc(O)cc2)C(=O)N1c1ccc(F)cc1`, the inhibition was 14.8%.
For `COc1ccccc1/C=C/C=c1\sc2nc(=O)c(Cc3ccccc3)nn2c1=O`, the inhibition was 0.1%.
Work on `COc1cc(/C=N/NC(=O)c2cc(-c3ccco3)nc3ccccc23)cc(OC)c1O` yielded an inhibition of -5.6%.
`COc1ccc2c(c1)CC/C(=C\C=C\c1ccccc1)C2=O` showed an inhibition of 6.1%.
`NC(=O)CC(NC(=O)Cc1cccc2ccccc12)c1ccc(NCCc2ccccc2F)c([N+](=O)[O-])c1` (configuration not stated) showed an inhibition of 0.5%.
Compound `Cc1cc(C)cc(NC(=S)Nc2cccc3ccccc23)c1` has an inhibition of -13.7%.
`Cc1ccc(O)c(CNc2cccc3cccnc23)c1` gave an inhibition of -18.2%.
For `COc1cccc(/C=C2/SC(=S)N(CC(=O)NNC(=O)c3ccccc3O)C2=O)c1`, the inhibition was -13%.
Compound `C=CCn1c(NS(=O)(=O)c2ccccc2)c(S(=O)(=O)c2ccc(C)cc2)c2nc3ccccc3nc21` has an inhibition of 23.6%.
